Calls of active or inactive are those of the source.

For assay [1], the system named is PRMT1 (protein arginine N-methyltransferase 1). The experiment in a line: small molecules binding arginine methyltransferase PRMT1 – biochemical, small-molecule microarray, 635 nm fluorescence, primary screen (AID 1088).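 Further: binding of Prmt1 protein to compounds spotted on small-molecule microarray slides.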 The following applies: higher = more signal.
Assay [2] in a line: growth effects on S. cerevisiae YJM789 – YJM789 clinical isolate, OD600, 24 h, basal, primary screen (AID 1089).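 Further: growth of clinical yeast isolate S. cerevisiae YJM 789 seeded 1000 cells per well; test concentration not given here.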 The following applies: higher = more signal, called active from +8 up or from −8 down.
A short description of assay [3]: S. pombe growth modifiers, basal conditions – strain 972, OD600, 24 h, no modulator, primary screen (AID 1090).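 Further: basal condition with compound alone and no growth modifier present; test concentration not given here.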 The settings on record: S. pombe 972 growth, higher = more signal, called active from +8 up or from −8 down.
Assay [4] is described as follows: budding yeast growth modifiers under rapamycin – strain BY4716, OD600, 96 h, primary screen (AID 1091). Further: test concentration not given here. The settings on record: S. cerevisiae BY4716 + rapamycin, higher = more signal, called active from +8 up or from −8 down.
Assay [5] concerns the target Torsin-1A-interacting protein 2 (Homo sapiens) (UniProt Q8NFQ8). The experiment in a line: small molecules binding lysate-expressed LULL1 – cell lysate, human LULL1 lysate, 635/667 nm fluorescence, primary screen (AID 1092).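 Further: probe is lysate of COS7 cells overexpressing human LULL1; score merges per-feature 667 nm fluorescence with signal-to-noise.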 The following applies: small-molecule microarray, hLULL1 lysate binding, 635 nm fluorescence; higher = more signal.
A short description of assay [6]: optical density change of DRC41 E. coli – strain DRC41, OD650, 24 h, E. coli filamentation project, primary screen (AID 1093).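 Further: MC1000 strain lacking acrAB efflux and sulA so SOS filamentation is blocked; test concentration not given here.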 The settings on record: E. coli DRC41 growth, higher = more signal, called active from +8 up or from −8 down.
A short description of assay [7]: probe aLefty2 binding to arrayed compounds – biochemical, biotinylated probe, 635/667 nm fluorescence, primary screen (AID 1094).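 Further: score merges spot fluorescence near 667 nm with spot signal-to-noise ratio.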 The following applies: small-molecule microarray, higher = more signal.
Assay [8] relates to Noggin (protein binding on small-molecule microarray). Description: small molecules binding Noggin protein – biochemical, 635/667 nm fluorescence, primary screen (AID 1095).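 Further: score merges 667 nm feature fluorescence with signal to noise over triplicate slides.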 The following applies: 635 nm fluorescence, higher = more signal.
In assay [9] the target is Neurogenic locus notch homolog protein 3 (Homo sapiens) (UniProt Q9UM47). The experiment in a line: small molecules binding NOTCH3 protein – biochemical, 635/667 nm fluorescence, primary screen (AID 1096). The settings on record: small-molecule microarray, 635 nm fluorescence, higher = more signal.
Sequence of Neurogenic locus notch homolog protein 3 (Homo sapiens) (Q9UM47 whole entry, looked up): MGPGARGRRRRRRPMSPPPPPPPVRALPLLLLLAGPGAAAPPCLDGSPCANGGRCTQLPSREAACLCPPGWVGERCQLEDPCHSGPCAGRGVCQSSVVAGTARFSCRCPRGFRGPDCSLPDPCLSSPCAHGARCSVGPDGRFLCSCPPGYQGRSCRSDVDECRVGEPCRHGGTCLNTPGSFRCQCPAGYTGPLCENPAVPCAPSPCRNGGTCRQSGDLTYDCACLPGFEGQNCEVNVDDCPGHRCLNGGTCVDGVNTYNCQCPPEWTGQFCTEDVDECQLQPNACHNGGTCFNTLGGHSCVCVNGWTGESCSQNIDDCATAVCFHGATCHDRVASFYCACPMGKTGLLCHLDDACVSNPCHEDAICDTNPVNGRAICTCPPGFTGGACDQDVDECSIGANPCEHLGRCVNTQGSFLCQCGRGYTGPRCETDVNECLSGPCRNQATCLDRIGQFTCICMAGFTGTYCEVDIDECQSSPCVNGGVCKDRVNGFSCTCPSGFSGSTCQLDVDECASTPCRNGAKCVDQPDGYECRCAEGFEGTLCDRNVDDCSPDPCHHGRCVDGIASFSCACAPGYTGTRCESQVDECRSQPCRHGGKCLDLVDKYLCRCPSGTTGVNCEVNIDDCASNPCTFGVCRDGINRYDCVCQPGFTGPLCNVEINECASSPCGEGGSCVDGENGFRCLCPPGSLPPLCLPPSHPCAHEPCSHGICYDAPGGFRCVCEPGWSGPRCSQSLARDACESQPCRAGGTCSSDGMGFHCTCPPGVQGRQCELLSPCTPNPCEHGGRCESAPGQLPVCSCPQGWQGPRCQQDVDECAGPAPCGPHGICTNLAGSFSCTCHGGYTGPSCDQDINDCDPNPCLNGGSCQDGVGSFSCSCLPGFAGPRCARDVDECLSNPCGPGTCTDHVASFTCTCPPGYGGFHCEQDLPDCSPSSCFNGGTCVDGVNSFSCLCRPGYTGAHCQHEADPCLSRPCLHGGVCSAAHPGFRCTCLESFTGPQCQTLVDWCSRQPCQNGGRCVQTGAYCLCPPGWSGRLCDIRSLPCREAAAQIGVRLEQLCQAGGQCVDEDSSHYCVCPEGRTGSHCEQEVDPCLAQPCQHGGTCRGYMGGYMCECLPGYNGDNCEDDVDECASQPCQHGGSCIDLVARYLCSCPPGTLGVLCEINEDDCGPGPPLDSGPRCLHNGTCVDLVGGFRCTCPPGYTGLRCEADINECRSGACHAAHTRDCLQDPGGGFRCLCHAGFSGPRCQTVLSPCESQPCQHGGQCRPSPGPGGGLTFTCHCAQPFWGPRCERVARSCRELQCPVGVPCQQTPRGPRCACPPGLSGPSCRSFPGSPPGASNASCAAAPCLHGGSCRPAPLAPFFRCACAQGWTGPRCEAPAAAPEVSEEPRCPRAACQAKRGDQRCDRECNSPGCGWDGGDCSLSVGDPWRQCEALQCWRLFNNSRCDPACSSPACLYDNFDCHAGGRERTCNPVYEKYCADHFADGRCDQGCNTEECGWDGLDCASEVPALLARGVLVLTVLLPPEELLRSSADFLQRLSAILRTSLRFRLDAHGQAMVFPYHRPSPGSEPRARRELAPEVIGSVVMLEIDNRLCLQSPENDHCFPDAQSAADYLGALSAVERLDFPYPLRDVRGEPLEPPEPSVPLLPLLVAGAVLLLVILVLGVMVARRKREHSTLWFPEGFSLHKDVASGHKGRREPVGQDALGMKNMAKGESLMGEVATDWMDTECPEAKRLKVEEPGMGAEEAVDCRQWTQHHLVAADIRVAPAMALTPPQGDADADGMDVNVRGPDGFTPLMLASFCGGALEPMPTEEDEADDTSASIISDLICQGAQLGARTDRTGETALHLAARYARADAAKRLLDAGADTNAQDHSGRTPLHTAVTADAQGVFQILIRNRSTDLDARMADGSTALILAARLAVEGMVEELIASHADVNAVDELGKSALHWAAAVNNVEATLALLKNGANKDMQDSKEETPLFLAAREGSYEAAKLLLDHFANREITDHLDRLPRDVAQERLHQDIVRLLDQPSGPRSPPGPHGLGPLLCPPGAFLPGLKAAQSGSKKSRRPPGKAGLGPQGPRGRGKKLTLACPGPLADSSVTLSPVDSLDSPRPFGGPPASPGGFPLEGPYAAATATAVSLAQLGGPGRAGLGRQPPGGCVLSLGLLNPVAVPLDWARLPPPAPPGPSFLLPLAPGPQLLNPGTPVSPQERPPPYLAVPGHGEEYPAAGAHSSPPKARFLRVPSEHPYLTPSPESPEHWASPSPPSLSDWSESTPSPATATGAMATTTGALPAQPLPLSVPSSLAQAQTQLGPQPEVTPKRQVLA
Assay [10] is described as follows: probe aEGFR binding to arrayed compounds – biochemical, biotinylated probe, 635/667 nm fluorescence, primary screen (AID 1097).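 Further: probe is a biotinylated anti-EGFR antibody binding compounds printed on slides; score combines fluorescence near 667 nm and signal to noise of each spot.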 The settings on record: small-molecule microarray, higher = more signal.

Sequence of Torsin-1A-interacting protein 2 (Homo sapiens) (Q8NFQ8 whole entry, looked up): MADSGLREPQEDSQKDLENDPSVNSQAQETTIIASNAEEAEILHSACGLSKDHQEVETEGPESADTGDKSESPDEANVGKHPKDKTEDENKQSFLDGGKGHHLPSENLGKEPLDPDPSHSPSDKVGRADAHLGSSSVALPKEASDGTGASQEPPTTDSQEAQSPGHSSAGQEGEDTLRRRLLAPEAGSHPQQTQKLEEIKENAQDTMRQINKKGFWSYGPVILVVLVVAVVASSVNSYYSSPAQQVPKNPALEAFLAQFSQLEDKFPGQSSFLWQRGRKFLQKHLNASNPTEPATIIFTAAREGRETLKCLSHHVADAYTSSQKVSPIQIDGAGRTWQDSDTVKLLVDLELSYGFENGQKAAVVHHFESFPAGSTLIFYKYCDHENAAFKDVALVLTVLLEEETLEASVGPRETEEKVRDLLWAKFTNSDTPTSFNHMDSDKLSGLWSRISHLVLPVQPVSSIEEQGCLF

Regarding `CCCCCN1CC=CC23O[C@@H]4/C=C\CCCOC(=O)C4[C@H]2C(=O)N(CCCO)[C@@H]3C1=O` (stereo not given in full), the composite z-score in assay [1] was 0.83; in [5], 3.58; in assay [7] it was -0.135; in assay [8], -0.103; in assay [9] it was 0.165; in assay [10], -0.186. Further, the z-score is -1.03 (inactive) in assay [2], -0.81 (inactive) in [3], -1.67 (inactive) in [4] and 2.35 (inactive) in [6].

In the case of `COCCCNC(=O)[C@@]1(Cc2ccccc2)N=C(c2ccc(OCCCO)cc2)O[C@H]1c1ccccc1`, the composite z-score in assay [1] is 1.42; in [5], 3.36; in assay [7] it was 0.355; in [8] it was -0.416; in assay [9] it was 0.6; in assay [10], 0.265. Moreover, the z-score was -1.69 (inactive) in assay [2], -0.475 (inactive) in assay [3], -1.74 (inactive) in [4] and 0.474 (inactive) in assay [6].

On to `CCOC(=O)[C@H]1C/C=C/C[C@H](C(=O)OCC)C(=O)O[C@H]2[C@@H](OC)O[C@H](CO)[C@@H](OC(=O)Nc3ccc(C#N)cc3)[C@@H]2OC1=O`, for which the composite z-score in assay [1] is 0.595; in [5], 2.36; in assay [7] it was -0.162; in assay [8] it was 0.0435; in assay [9], 0.466; in assay [10] it was -0.382. The z-score in assay [2] is -1.87 (inactive); in assay [3], -1.11 (inactive); in assay [4] it was 32.1 (active); in assay [6], 1.92 (inactive).

With `C[N+](C)(C)CCCCNC(=O)[C@H]1C[C@H]2C(=O)N[C@@H](Cc3ccccc3)C(=O)N2[C@H]1c1ccc(O)cc1`, the composite z-score in [1] was 0.684; in [5], -0.114; in assay [7] it was -0.108; in assay [8], 1.69; in [9] it was 0.471; in [10] it was -0.112. Moreover, the z-score in assay [2] is 1.1 (inactive); in assay [3], -0.0797 (inactive); in [4], -1.15 (inactive); in [6] it was 0.282 (inactive).

Regarding `COC(=O)[C@@]1(Cc2ccc(F)cc2)[C@H]2c3cc(C(=O)N(C)C)n(Cc4nc5ccccc5[nH]4)c3C[C@H]2CN1C(=O)c1ccccc1`, the composite z-score in assay [1] is 0.173; in [5], 3.36; in [7] it was 0.341; in [8], -0.138; in assay [9], 1.08; in assay [10], 0.191. Also, the z-score in assay [2] was 0.37 (inactive); in [3], 0.821 (inactive); in assay [4] it was -0.444 (inactive); in [6] it was -0.373 (inactive).

Turning to `CC(=O)NCCCC[C@@H]1NC(=O)[C@@H]2C[C@H](C(=O)NCCCCCCNC(=O)CS)[C@H](c3cccc(OCCO)c3)N2C1=O`, the composite z-score in [1] was 1.55; in [5], 2.03; in assay [7] it was 0.498; in [8] it was 0.452; in [9], 0.249; in [10], -0.112. Besides, the z-score was -0.531 (inactive) in [2], -0.507 (inactive) in assay [3], -0.0963 (inactive) in [4] and -0.329 (inactive) in assay [6].

Turning to `COCCOC(=O)N1C(=O)[C@@]2(c3cc(C#Cc4ccc(OC)cc4)ccc31)[C@H](c1ccc(O)cc1)N1[C@H](c3ccccc3)[C@H](c3ccccc3)OC(=O)[C@H]1[C@@H]2C(=O)NC[C@H](O)c1ccccc1`, the composite z-score is 1.54 in [1]; 2.16 in assay [5]; -0.09 in [7]; 1.48 in assay [8]; 1.08 in [9]; 0.0209 in assay [10]. Further, the z-score in assay [2] was 1.5 (inactive); in [3], 0.217 (inactive); in assay [4] it was 2.82 (inactive); in assay [6], 0.873 (inactive).

As to `COc1ccc(NN2C(C(O)c3ccc([N+](=O)[O-])cc3)C=CC3C(=O)N(C4CCCCC4)C(=O)C32)cc1` (stereo not given), the composite z-score in assay [1] was 0.849; in assay [5] it was 2.69; in assay [7], 0.192; in [8], -0.0162; in assay [9], 1.09; in assay [10] it was -0.143. The z-score in [2] is 0.346 (inactive); in [3] it was 0.811 (inactive); in [4], 0.572 (inactive); in [6] it was -0.103 (inactive).

On to `COC(=O)c1c(CC[C@@H](CO)NC(=O)N[C@H](Cn2cc(Cc3ccccc3)nn2)C(C)C)oc(C(C)=O)c1C(=O)OC`, for which the composite z-score was 1.08 in assay [1]; 1.08 in assay [5]; -0.166 in assay [7]; 0.493 in assay [8]; 0.39 in [9]; -0.145 in [10]. The z-score in assay [2] is -0.178 (inactive); in [3], -0.787 (inactive); in assay [4], 0.158 (inactive); in assay [6], 0.918 (inactive).

Consider `O=C1NC(=O)C2C1C=CC(C(O)C(c1ccccc1)c1ccccc1)N2Nc1ccc(Cl)cc1Cl` (stereo not given), for which the composite z-score in assay [1] was 0.532; in [5], 2.86; in assay [7], 0.185; in assay [8] it was 0.561; in assay [9], 0.982; in assay [10], -0.0267. Also, the z-score is -0.111 (inactive) in assay [2], -0.767 (inactive) in assay [3], 1.5 (inactive) in assay [4] and -1.27 (inactive) in assay [6].

Take `CN1C(=O)C2C=CC(C(O)c3cc(C(F)(F)F)cc(C(F)(F)F)c3)N(N3CCCCC3)C2C1=O` (stereo not given): the composite z-score is 1.34 in assay [1]; 2.65 in assay [5]; 0.254 in [7]; -0.297 in assay [8]; 0.688 in assay [9]; 0.153 in [10]. In addition, the z-score in assay [2] is 1.69 (inactive); in assay [3] it was 0.763 (inactive); in [4], 1.63 (inactive); in assay [6], -0.627 (inactive).

`CC(C)C[C@@H]1NC(=O)[C@@H]2C[C@H](C(=O)NCCCCCN)[C@H](c3cccc(OCCO)c3)N2C1=O`: the composite z-score in assay [1] is 1.3; in [5], 2.73; in [7], 0.215; in [8], 0.359; in assay [9], 0.244; in assay [10], -0.0549. Further, the z-score was -4.39 (inactive) in assay [2], -0.894 (inactive) in assay [3], -1.13 (inactive) in assay [4] and 0.758 (inactive) in assay [6].

For the molecule `COCCOC(=O)N1C(=O)[C@@]2(c3cc(C#CCCO)ccc31)[C@H](C(=O)Nc1nc3ccccc3s1)[C@H]1C(=O)O[C@H](c3ccccc3)[C@H](c3ccccc3)N1[C@@H]2c1ccc(OCCO)cc1`, the composite z-score in assay [1] was 1.54; in [5], 1.89; in [7] it was 0.0444; in assay [8], 0.874; in assay [9] it was 1.1; in assay [10] it was 0.0848. For the same molecule, the z-score in [2] is 1.58 (inactive); in assay [3], 1.09 (inactive); in [4] it was 2.02 (inactive); in assay [6], 0.176 (inactive).

Consider `C=CCNC(=O)[C@H]1[C@@H]2C(=O)O[C@@H](c3ccccc3)[C@@H](c3ccccc3)N2[C@@H](c2ccccc2OCCO)[C@]12C(=O)Nc1ccc(C#CC3=CCCCC3)cc12`, for which the composite z-score in assay [1] is 1.55; in assay [5], 2.58; in assay [7], -0.117; in assay [8] it was 1.23; in assay [9], 1.1; in assay [10], -0.0108. Besides, the z-score in assay [2] was 2.06 (inactive); in [3], -1.27 (inactive); in assay [4], 4.78 (inactive); in [6], 1.25 (inactive).

The values above are taken from PubChem BioAssay.
